High-throughput results as filed in PubChem.
HSV augment – increases HSV replication in cells | 220,000 tested, 0.005% active | HSV replication augmentation in cells, fold increase | AID 1956 | maximum fold increase; in the data active means maximum fold increase above about 1.5; tested in PC3 cells
Redox H2O2 prof – compounds producing H2O2 with reducing agent – biochemical, NIH compound library profiling, artefact control for MLSCN library redox annotation, primary screen; 200,000 tested, 0.03% active; DTT-dependent redox cycling H2O2, phenol red/HRP absorbance; 100% = 100 µM peroxide control, 0% = buffer; activation, % at 10 µM; AID 878;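 active means activation of at least 50% relative to the plate's high and low controls in the primary single-dose screen; inactive means activation below 50%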;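 further: compound incubated with DTT at 0.8 mM final as the reducing agent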
p97 ATPase inh – human p97 ATPase inhibition; P55072; recombinant p97 ATPase, Kinase-Glo ATP luminescence, 3 h; inhibition, % at 8 µM; 220,000 tested, 0.42% active; in the data active means inhibition above about 15%;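 further: 0% = DMSO vehicle and 100% = wells lacking enzyme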
Target sequence (P55072 whole entry, looked up): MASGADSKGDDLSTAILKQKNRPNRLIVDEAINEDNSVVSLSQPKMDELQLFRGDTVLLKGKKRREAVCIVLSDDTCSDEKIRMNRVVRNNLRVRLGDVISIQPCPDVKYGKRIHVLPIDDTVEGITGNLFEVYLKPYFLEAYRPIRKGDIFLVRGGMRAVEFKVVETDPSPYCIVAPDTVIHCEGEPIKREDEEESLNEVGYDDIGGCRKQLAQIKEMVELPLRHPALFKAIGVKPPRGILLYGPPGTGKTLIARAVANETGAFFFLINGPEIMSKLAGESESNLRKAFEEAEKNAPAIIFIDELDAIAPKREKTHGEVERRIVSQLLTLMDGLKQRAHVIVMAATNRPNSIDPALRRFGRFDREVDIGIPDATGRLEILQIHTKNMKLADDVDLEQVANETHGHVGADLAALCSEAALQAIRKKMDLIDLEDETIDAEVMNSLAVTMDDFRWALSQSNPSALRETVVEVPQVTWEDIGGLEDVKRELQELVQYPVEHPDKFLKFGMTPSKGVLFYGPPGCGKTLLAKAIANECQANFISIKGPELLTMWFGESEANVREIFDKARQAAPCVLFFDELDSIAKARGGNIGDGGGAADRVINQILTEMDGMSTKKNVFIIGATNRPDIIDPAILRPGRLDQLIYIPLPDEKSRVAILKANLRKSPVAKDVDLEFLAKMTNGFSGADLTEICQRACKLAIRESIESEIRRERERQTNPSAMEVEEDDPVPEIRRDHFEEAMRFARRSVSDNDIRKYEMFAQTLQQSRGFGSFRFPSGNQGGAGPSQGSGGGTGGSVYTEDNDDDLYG
Wee1 stabilizer – inhibitors of human Wee1 degradation | P30291 | HeLa Luc-Wee1K328M stability, luciferase luminescence; 100% = proteasome inhibitor MG132 effect | reporter increase, % at 5 µM | 220,000 tested, 1.2% active | AID 1321;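 active means activation above the mean of all tested compounds plus 3 SD, set per screening run, cut at about 8.8% in these data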;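 further: cells exposed to compound for 20 h before luminescence read; 0% = DMSO alone and 100% = MG132 at 30 µM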
Hsp70 act – switches on Hsp70 transcription; 200,000 tested, 0.04% active; AID 1203; HeLa Hsp70 promoter luciferase reporter, luminescence; scaled: vehicle 0, proteasome-inhibitor control 100%; activation, % at 10 µM;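 active means activation above the mean across all tested compounds plus 3 SD, cutoff set per campaign, cut at about 5.5% in these data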;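 further: 100% = MG132 at 30 µM as the positive control and 0% = DMSO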
Wee1 degr conf – human Wee1 degradation inhibition, confirmation | shares compounds with Wee1 stabilizer | HeLa Luc-Wee1K328M degradation, luminescence; vehicle 0%, proteasome-blocked wells 100% | activation, % at 5 µM | 1,100 tested, 4% active | AID 1410; in the data active means activation above about 8.9%
The depositor's hits bear a star; i = inactive; / = no result shown. The list is not random: actives were taken first. Their share in the collection is about 1.6%.

SMILES	HSV augment	Redox H2O2 prof	p97 ATPase inh	Wee1 stabilizer	Hsp70 act	Wee1 degr conf
COc1ccc(/C=C2/SC(=O)N(CCC(=O)Nc3ccc(C)cc3)C2=O)cc1OC	i	1	7	0	0	/
O=[N+]([O-])/C=C\c1ccc(N2CCCC2)c(F)c1	/	0	2	16*	0	0
NC(=S)N/N=C/c1ccc(Br)o1	i	0	8	17*	0	2
Cc1ccc2c(c1)NC(=O)C(CC(=O)NCCCN1CCCC1=O)O2 (configuration not stated)	i	-1	-6	-3	0	/
CCN1C(=O)c2cccc3c(NC(=O)c4ccc(S(=O)(=O)N(C)C)cc4)ccc1c23	i	-1	4	11*	0	5
O=C(c1cc(=O)[nH]c2ccccc12)N1CCN(c2ccc([N+](=O)[O-])cc2)CC1	i	/	-2	59*	/	-3
Cc1cc(C)c2c(N=NN(C)C)[nH]nc2n1	i	5	-7	13*	0	-1
CN1CCN(C(=O)CN(c2ccccc2)S(=O)(=O)N(C)C)CC1	i	-1	2	11*	0	-1
O=C(NCc1ccccc1)C1CCCN(S(=O)(=O)c2cccnc2)C1 (configuration not stated)	i	1	0	1	0	/
O=C(Nc1ccccc1)C1(c2ccccc2)CC1(Cl)Cl (configuration not stated)	i	1	3	-2	0	/
O=C(c1cccc(C(F)(F)F)c1)C1CCCN(Cc2ccc(OCCO)cc2)C1 (configuration not stated)	i	0	2	13*	0	-2
CCN(c1ccccc1)S(=O)(=O)c1ccc(Cl)c(NC(=O)COC(=O)c2ccc[n+]([O-])c2)c1	i	-2	2	0	0	/
O=C(c1ccc(Cl)cc1)C1CCCN(C(=O)c2csnn2)C1 (configuration not stated)	i	-1	3	16*	0	0
CC(C)[C@H](NC(=O)c1ccco1)C(=O)OCC(=O)N1CC(=O)Nc2ccccc21	i	-1	2	14*	0	-1
CCC1Oc2ccc(C)cc2N(CC(=O)NCCc2ccc(OC)c(OC)c2)C1=O (configuration not stated)	i	-1	-2	-1	0	/
Cc1ccc2nc(-c3ccc(NC(=O)COC(=O)c4ccc(Br)o4)cc3)sc2c1	i	1	-4	7	0	/
CCn1c(O)c(C=Nc2ccccc2)oc1=S	i	1	0	14*	0	0
O=C(Nc1cccc(NC(=O)c2ccco2)c1)c1ccc2c(c1)OCO2	i	3	-1	0	0	/
CCC(O)(CC)C(=O)N=Nc1c(O)[nH]c2ccccc12	i	-1	4	11*	0	2
COc1nc(N/N=C/c2cc3c(cc2Br)OCO3)nc(N2CCOCC2)n1	i	-4	4	-2	0	/
O=C(NCCN1CCOCC1)C1CCC(=O)N1Cc1ccc(F)cc1 (configuration not stated)	i	0	2	11*	0	5
Cc1nnsc1-c1c(C(=O)Oc2ccccc2)c(C)nn1-c1ccccc1	i	/	-1	0	/	/
CC(/C=C/C=C/c1ccccc1)=N/NC(=O)c1ccc2c(c1)OCCO2	i	/	1	11*	/	3
COc1ccc(C2NC(=O)c3ccccc3O2)cc1OC (configuration not stated)	i	1	0	-3	0	/
Clc1cccc(NCc2ccccc2)n1	i	-1	-1	27*	0	-1
SMILES	HSV augment	Redox H2O2 prof	p97 ATPase inh	Wee1 stabilizer	Hsp70 act	Wee1 degr conf
CSc1ccc(/C=N/n2c(Cc3ccc(Br)cc3)n[nH]c2=S)cc1	i	0	4	11*	0	6
Cc1ccc(Oc2ccc(OCC(=O)NC(CC(C)C)C(=O)O)cc2)cc1 (configuration not stated)	i	-1	0	14*	0	2
O=C(CNCC1(N2CCOCC2)CCCCC1)Nc1ccc(Cl)cc1	i	-2	0	19*	0	0
CC(C)CCN1CCN(Cc2cccn2-c2nccs2)CC1CCO (configuration not stated)	i	0	0	2	0	/
COCCOc1nc2ccccc2nc1C	i	0	-5	-2	0	/
CCOC(=O)N1CCN(Cc2nc(-c3ccc(Cl)cc3)no2)CC1	i	-4	-4	2	0	/
